AmpC inh detg – blocks E. coli AmpC beta-lactamase in detergent assay. actives 0.041% (n = 370,000). AmpC hydrolysis of nitrocefin, absorbance 480 nm, 0.01% Triton. Potency, µM (doses to about 114 µM), without a hit: top-dose activity change, negative = inhibition, most hits filed as inhibitors;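 also: 0% = no-compound wells and -100% = no-enzyme wells; nearly all actives have a fitted effect of over 25% in size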
Target sequence (P00811 whole entry, looked up): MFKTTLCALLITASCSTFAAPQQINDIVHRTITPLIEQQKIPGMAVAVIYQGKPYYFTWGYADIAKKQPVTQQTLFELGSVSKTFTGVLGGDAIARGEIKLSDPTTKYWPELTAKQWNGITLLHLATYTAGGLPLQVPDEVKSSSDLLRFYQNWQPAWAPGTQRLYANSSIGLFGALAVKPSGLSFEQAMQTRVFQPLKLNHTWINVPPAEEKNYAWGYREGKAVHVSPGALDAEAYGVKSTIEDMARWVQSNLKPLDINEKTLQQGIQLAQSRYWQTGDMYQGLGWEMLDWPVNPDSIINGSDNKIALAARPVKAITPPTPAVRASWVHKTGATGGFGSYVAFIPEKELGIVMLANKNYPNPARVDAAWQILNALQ
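AmpC (5.3 nM in the dispensed reagent) in 20 mM phosphate pH 7.0 with 0.01% (detergent screen) or 0.0001% Triton X-100 was preincubated with compounds for 15 min at room temperature. Nitrocefin was then added from an 800 uM solution, and hydrolysis was followed at 480 nm.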
HCV inh – inhibitors of hepatitis C virus infection; Huh7.5.1 HCVcc-Cre infection, luciferase reporter, 44 h; Potency, µM (top dose mostly 41.8 µM), for the others: top-dose activity change, negative = inhibition, usual class: inhibitors; actives 3.4% (n = 340,000)
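Compounds are dispensed onto cells plated 4 h earlier at 1,000 per well, with HCVcc-Cre virus (about 0.5 moi) added next. Following 44 h of culture, luminescent signal is measured for 15 sec after 15 min with substrate at room temperature.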
AmpC no deterg – inhibitors of E. coli AmpC beta-lactamase without detergent; actives 0.52% (n = 330,000); P00811; AID 485341; Potency, µM (highest dose often 57.1 µM), inactives show top-dose activity change, negative = inhibition, actives largely listed as inhibitors; AmpC nitrocefin hydrolysis, absorbance 480 nm, 0.0001% Triton;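 also: plate controls were no compound for no effect and no enzyme for full effect; nearly all actives have a fitted effect of over 20% in size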
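AmpC (5.3 nM in the dispensed reagent) in 20 mM phosphate pH 7.0 with 0.01% (detergent screen) or 0.0001% Triton X-100 was preincubated with compounds for 15 min at room temperature. Nitrocefin was then added from an 800 uM solution, and hydrolysis was followed at 480 nm.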
Pf growth 48h – inhibits P. falciparum growth in the first generation, 48 h. P. falciparum luciferase growth in erythrocytes, 48 h. Potency, µM (titrated, usually from 28.7 µM), for inactives: at the top dose activity change, negative = inhibition, hits mostly inhibitors. actives 5.9% (n = 310,000). AID 504832
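Here the parasites carry a stable luciferase gene and grow inside erythrocytes in Albumax-based RPMI medium with compound for one erythrocytic cycle. Activity is scored as loss of luminescent signal.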
AMA1-RON2 inh – disrupts binding of P. falciparum AMA1 to RON2; Potency, µM (doses to about 58.2 µM), without a hit: at the highest dose activity change, negative = inhibition, most hits filed as inhibitors; AlphaScreen AMA1-biotinylated RON2 peptide binding; actives 0.2% (n = 360,000);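 also: 0% = vehicle wells and -100% = peptide control; nearly all actives have a fitted effect of over 45% in size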
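AMA1 (3D7) with his tag at 25 nM final met compounds first, then biotinylated RON2 peptide at 25 nM; detection used donor plus acceptor beads, 10 µg/mL apiece, read by AlphaScreen after 30 min at room temperature.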
Pf growth 96h – inhibits malaria parasite growth, 96 h; actives 6.9% (n = 320,000); Potency, µM (series often up to 28.7 µM), without a hit: at the highest dose activity change, negative = inhibition, hits mostly inhibitors; P. falciparum luciferase reporter growth, 96 h; AID 504834
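P. falciparum expressing integrated firefly luciferase grown in erythrocytes (2% hematocrit, 0.05% parasitemia final) with compounds for 96 hours at 37 C, 5% CO2. Growth inhibition read as loss of luminescence after adding luciferase detection reagent.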
The depositor's hits bear a star; i = inactive; ? = inconclusive; · = no result shown; [ ] = remark or other dose. Compounds with a hit are over-represented: about 11% of the library has one in this group of screens. Calls follow the shape of the dose curve; as a rule, active = well fitted curve in the direction sought with a large enough effect; inconclusive = small, poorly fitted or top-dose-only effect, or another doubt; inactive = no such curve, though single readings can be large; an effect the other way counts as inactive or inconclusive. Unless noted, % is scaled to controls: 0 for no effect and ±100 for the full control effect; potency is read from the fitted curve at half-maximal effect.

SMILES | AmpC inh detg | HCV inh | AmpC no deterg | Pf growth 48h | AMA1-RON2 inh | Pf growth 96h
CCOC(=O)c1c(NC(=O)C(Sc2ccccc2)c2ccccc2)sc(C(N)=O)c1C (stereo not drawn) | -8.0% | ? | -10.0% | ? | 0.0% | 9.28µM*
Fc1ccc(Sc2ccccc2CNC2=NCCN2)cc1 | ? | ? | -6.4% | 5.86µM* | -2.0% | 2.08µM*
CCSc1nnc(-c2ccccc2SC)o1 | 0.4% | -17.1% | -17.6% | i | 12.7% | 8.28µM*
CN(Cc1ccc(F)cc1)Cc1nc(-c2ccccc2)no1 | 5.0% | 2.6% | 0.4% | -3.1% | 29.4% | 10.4µM*
COc1ccc(NC(=O)Nc2cc(C)ccc2OC)cc1 | 9.6% | ? | 1.0% | -7.5% | 14.4% | 14.1%
CCOC(=O)CCC(=O)N1CCNC(=O)C1 | 5.6% | 5.0% | 11.2µM* | 43.6% | -3.0% | 7.6%
O=C(NCc1ccccc1)NC1COc2ccccc2C1 (stereo not drawn) | -5.5% | · | · | · | · | ·
CCC(Sc1nnc(-c2ccc(OC)c(OC)c2)c(-c2ccc(OC)c(OC)c2)n1)C(=O)NC1CCCC1 (stereo not drawn) | 10.4% | · | · | · | · | ·
O=C(CSc1ccccc1F)NC(=O)NCc1ccco1 | -0.7% | 7.5% | -50.8% | -10.5% | -3.0% | 32.5%
COc1ccc(C)cc1NC(=O)NCc1ccc2c(c1)CCN2C(=O)c1ccccc1 | -2.0% | · | · | · | · | ·
Cc1ccc(NC(=O)c2ccc3c(c2)OCCO3)cc1S(=O)(=O)Nc1cccc(Cl)c1 | -8.4% | 10µM* | -14.5% | 46.5% | -9.8% | 81.0%
Cn1c2cc(B(O)O)sc2c2cnn(Cc3ccc(F)cc3F)c(=O)c21 | 3.55µM* | · | 3.55µM* | ? | · | ?
Cc1nc(SCC(=O)NC2CCS(=O)(=O)C2)c2c3c(sc2n1)CCC3 (stereo not drawn) | · | -21.4% | 1.4% | · | 12.9% | ·
COc1cc(OC)cc(C(=O)Nc2sc3c(c2C(N)=O)CCC3)c1 | -12.5% | 2µM* | -9.7% | 48.1% | 86.1% | 46.4%
CC1CCCC(C)N1CC(O)COC1CCC(C(C)(C)C)CC1 (stereo not drawn) | -13.5% | 12.6µM* | 27.2% | 10.4µM* | 0.0% | 80.7%
Cc1cc(O)c(C(=O)/C=C/c2ccccc2Br)c(=O)o1 | -15.2% | -16.2% | 12.6µM* | ? | 55.1% | -15.6%
CCc1nn(CCCC(=O)NCc2ccc(OC(C)C)cc2)c(=O)c2cc3occc3n12 | -7.6% | 8.91µM* | 88.9% | 10.7% | 0.0% | 7.4%
CC(=O)c1cc(C(=O)c2ccccc2)sc1Nc1ccccc1 | 0.4% | 12.6µM* | -3.3% | 41.8% | -0.8% | 39.4%
CCc1ccc(NCc2cc3c(C)nn(-c4ccccc4)c3[nH]c2=O)cc1 | -6.4% | -16.6% | -19.2% | · | -7.4% | ?
CCOC(=O)c1c(C)oc2ccc(N(C(=O)Oc3ccccc3)S(=O)(=O)c3ccccc3)cc12 | 11.0% | · | · | · | · | ·
CCC(C)Sc1ccc([C@H]2N[C@@](Cc3ccccc3)(C(=O)OC)[C@H]3C(=O)N(CC)C(=O)[C@@H]23)cc1 (stereo partly drawn) | -7.1% | ? | 168.3% | 3.29µM* | -5.4% | 1.65µM*
COCCN1C(=O)CCC1(C)c1nnnn1-c1c(C)cccc1C (stereo not drawn) | · | · | · | · | -23.6% | ·
Cc1cc(N2CCC(C)CC2)nc(NCc2ccccc2)n1 | -17.7% | 6.31µM* | 38.1% | 10.4µM* | -8.1% | 7.38µM*
Cc1cc(Cn2ccnc2)c(C)c([N+](=O)[O-])c1Cn1ccnc1 | 2.6% | -0.5% | -6.2% | 10.4µM* | 2.3% | ?
C[n+]1ccc(/C=C/c2cccs2)cc1 | 1.4% | ? | -19.3% | 2.94µM* | -2.6% | 2.33µM*
SMILES | AmpC inh detg | HCV inh | AmpC no deterg | Pf growth 48h | AMA1-RON2 inh | Pf growth 96h
CCOc1ccc(C2C(C(=O)Nc3ccccc3)=C(C)Nc3nc(SCc4cccc(OC)c4)nn32)cc1 (stereo not drawn) | 5.5% | · | · | · | · | ·
O=C(Cn1cc(SCc2c(F)cccc2Cl)c2ccccc21)N1CCCCCC1 | 24.1% | · | · | · | · | ·
COc1ccc(OC)c(NC(=O)c2cc3oc4ccccc4c3cc2O)c1 | -15.0% | -11.8% | -26.5% | 4.15µM* | -1.0% | ?
Cc1ccnc(Nc2nc(-c3ccc(O)c(O)c3)cs2)c1 | 1.9% | ? | -23.3% | ? | 35.0% | ?
Cc1cccc(NC(=O)c2ccc([N+](=O)[O-])s2)c1C | -2.0% | ? | -8.5% | 2.62µM* | -6.6% | -85.2%
COc1ccc(-c2nc3sc(CCNC(=O)Cc4ccccc4)c(C)n3n2)cc1 | -2.7% | · | · | · | · | ·
Fc1ccc(Nc2nc(-c3cccc(Cl)c3)c3c(n2)-c2ccccc2OC3)cc1 | 14.4% | · | · | · | · | ·
CCN(CC)CCOC(=O)c1ccc(NC(=O)c2cc3c(s2)-c2ccccc2OC3)cc1 | 1.4% | · | · | · | · | ·
COc1cccc(N2C(C(C)=O)=NN(c3ccccc3)C2c2ccc(N3CCOCC3)cc2)c1 (stereo not drawn) | ? | -11.8% | 58.1% | 13.1µM* | 6.7% | ?
CCOc1ccc2nc(NC(=O)CSc3cn[nH]n3)sc2c1 | ? | ? | -36.6% | 84.1% | 107.9% | -24.7%
CCOC(=O)Cn1c(=O)n(CC2CCCO2)c2nc(-c3ccc(C)cc3)nc(C(N)=O)c21 (stereo not drawn) | 4.5% | · | · | · | · | ·
S=C(NCc1cccnc1)Nc1cc(Cl)cc(Cl)c1 | 0.0% | 7.1% | -36.7% | 2.94µM* | 12.9% | ?
O=C1C(Nc2ccccc2)=C/C(=N/S(=O)(=O)c2cccs2)c2ccccc21 | -5.2% | 3.98µM* | 10µM* | 0.522µM* | ? | 0.522µM*
O=C1C(C23CC4CC(CC(C4)C2)C3)C(=O)N(c2ccccc2)N1c1ccccc1 | -8.8% | 14.1% | -30.1% | -8.9% | 0.3% | 7.38µM*
COc1ccc2nc3c(cc2c1)c(NC(=O)CC(C)C)nn3CC(C)C | 0.0% | -18.7% | -16.4% | 5.22µM* | 27.0% | ?
CCCC(C)C(=O)Nc1nc(C)c(-c2csc(Nc3ccccc3OC)n2)s1 (stereo not drawn) | -1.1% | ? | -25.2% | ? | 25.8% | 9.28µM*
Cc1ccc(C(=O)O/N=C/c2ccc(N(C)C)cc2)cc1 | 3.7% | 0.9% | -15.5% | 119.2% | 5.6% | 7.6%
COc1cccc(-c2nc(NCc3cccnc3)c3ccccc3n2)c1O | -9.2% | ? | -13.1% | 11.7µM* | -8.7% | ?
Clc1cccc(Nc2nc(-c3ccncc3)nc3ccccc23)c1 | -0.5% | ? | -2.7% | -16.9% | -21.6% | 0.928µM*

High-throughput results as filed in PubChem.
